Source: PubChem BioAssay (NCATS)
Unmarked numbers belong to inactive results. Records with an inconclusive call do not appear. Activity calls are given as the source filed them. Unless noted, calls follow the shape of the dose curve; as a rule, active = well fitted curve in the direction sought with a large enough effect; inconclusive = small, poorly fitted or top-dose-only effect, or another doubt; inactive = no such curve, though single readings can be large; an effect the other way counts as inactive or inconclusive.

Assays:
[1] = target: Cytochrome P450 1A2 (Homo sapiens) (UniProt P05177); assay: p450-cyp1a2 (AID 410; calls by dose curve; also: potency is read from the fitted curve at half-maximal effect)
Sequence of Cytochrome P450 1A2 (Homo sapiens) (P05177 whole entry, looked up): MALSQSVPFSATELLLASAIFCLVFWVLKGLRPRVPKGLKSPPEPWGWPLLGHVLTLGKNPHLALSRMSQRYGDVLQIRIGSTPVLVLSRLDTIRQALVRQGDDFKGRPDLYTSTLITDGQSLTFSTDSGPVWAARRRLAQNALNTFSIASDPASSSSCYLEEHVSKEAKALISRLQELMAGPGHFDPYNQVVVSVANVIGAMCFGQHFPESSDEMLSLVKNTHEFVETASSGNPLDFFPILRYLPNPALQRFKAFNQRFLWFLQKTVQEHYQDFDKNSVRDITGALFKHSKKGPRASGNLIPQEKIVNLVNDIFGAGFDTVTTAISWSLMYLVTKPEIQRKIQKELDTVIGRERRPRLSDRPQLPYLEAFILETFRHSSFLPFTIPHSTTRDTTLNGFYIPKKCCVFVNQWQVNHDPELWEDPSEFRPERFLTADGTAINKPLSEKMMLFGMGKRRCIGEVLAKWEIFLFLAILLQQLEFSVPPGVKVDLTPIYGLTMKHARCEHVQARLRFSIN
In short: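 Inhibition was calculated relative to 57 uM furafylline (full inhibition). The reaction used human CYP1A2 at 20nM with Luciferin-ME at its Km, 100uM, driven by an NADPH-regenerating system for 60 min at room temperature.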

[2] = NFAT Signaling Pathway (AID 444; active = well fitted curve in either direction with a large enough effect, not every such curve was filed as active;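 also: carbachol stimulus at about its EC50 of 1 µM final; % is scaled to controls: 0 for no effect and ±100 for the full control effect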); settings: Jurkat NFAT-bla M1, carbachol, beta-lactamase ratio, 5 h; at 7.69 µM (top of the series) unless noted
In short: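 Jurkat cells carrying an NFAT-driven β-lactamase reporter and co-transfected muscarinic M1 receptor were treated with compound plus carbachol (1 uM final, an EC50 level) for 5 h at 37 °C. CCF4 loading followed for 1 h at RT; 460/530 nm ratio gave %activity.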

[3] = Stat Signaling Pathway (AID 446; active = well fitted curve in either direction with a large enough effect, not every such curve was filed as active;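 also: ME-180 cervical cancer cells given 40 pM IL-6 alongside compound; SIE-controlled beta-lactamase reporter measured as 460/530 nm FRET emission ratio; % is scaled to controls: 0 for no effect and ±100 for the full control effect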); settings: ME-180 SIE beta-lactamase reporter, IL-6 stimulated, 5 h; at 7.69 µM (top of the series) unless noted
In short: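 ME-180 SIE-bla cells; overnight plating; cpd + IL-6 40 pM, 5 h, 37 C; LiveBLAzer 2.5 h RT; 460/530 nm emission ratio. Normalized to 300 pM IL-6 and 125 nM JAK inhibitor controls.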

[4] = target: Glucocorticoid receptor (Homo sapiens) (UniProt P04150); assay: GR-GFP Redistribution (AID 450;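 active = compounds whose dose series gives a full or clear partial fitted curve of increased nuclear translocation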; also: potency is read from the fitted curve at half-maximal effect); settings: U2OS GR-GFP nuclear translocation, laser cytometry, 2 h
Sequence of Glucocorticoid receptor (Homo sapiens) (P04150 whole entry, looked up, the tested form may be a part): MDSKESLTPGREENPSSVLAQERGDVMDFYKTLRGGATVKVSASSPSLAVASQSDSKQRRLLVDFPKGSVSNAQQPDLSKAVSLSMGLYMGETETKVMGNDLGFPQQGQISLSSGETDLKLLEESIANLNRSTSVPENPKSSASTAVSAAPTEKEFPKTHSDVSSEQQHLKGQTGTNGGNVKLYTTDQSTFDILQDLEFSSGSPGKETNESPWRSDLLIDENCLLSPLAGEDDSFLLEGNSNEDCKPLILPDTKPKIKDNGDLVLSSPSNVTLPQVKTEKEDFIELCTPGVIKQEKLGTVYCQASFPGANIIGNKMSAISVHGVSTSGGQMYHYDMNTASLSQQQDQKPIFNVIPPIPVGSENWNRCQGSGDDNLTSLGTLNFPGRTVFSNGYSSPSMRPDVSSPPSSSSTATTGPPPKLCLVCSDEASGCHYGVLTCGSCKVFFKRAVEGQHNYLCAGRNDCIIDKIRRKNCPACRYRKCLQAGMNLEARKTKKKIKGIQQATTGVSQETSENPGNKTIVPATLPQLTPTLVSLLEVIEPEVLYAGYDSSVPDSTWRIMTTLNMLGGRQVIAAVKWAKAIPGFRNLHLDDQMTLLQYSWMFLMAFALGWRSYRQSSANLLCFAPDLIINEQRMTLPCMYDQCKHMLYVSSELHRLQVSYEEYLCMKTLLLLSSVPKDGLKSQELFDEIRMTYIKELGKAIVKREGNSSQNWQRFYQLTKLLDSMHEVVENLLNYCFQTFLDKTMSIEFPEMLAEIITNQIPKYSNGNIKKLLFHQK

[5] = target: Glucocorticoid receptor (Homo sapiens) (UniProt P04150); assay: GR-EFC Redistribution (AID 451; calls by dose curve; also: potency is read from the fitted curve at half-maximal effect); settings: CHO-K1 GR-EFC translocation, beta-gal luminescence, 2 h
In short: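 CHO-K1 cells stably expressing nuclear-localized β-gal enzyme acceptor and GR fused C-terminally to the enzyme donor fragment; ligand-driven nuclear translocation restores β-gal by complementation. Compounds titrated up to 46 uM final, 2 h at 37 °C; luminescence read.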

[6] = target: Mitogen-activated protein kinase 10 (Mus musculus) (UniProt Q61831); assay: JNK3 AlphaScreen Assay (AID 530; active = well fitted curve in either direction with a large enough effect, not every such curve was filed as active;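 also: kinase came from lysate of stimulated human HepG2 cells; signal reports phosphorylation of biotinylated GST-cJun 1-79 at Ser73 with 10 µM ATP; % is scaled to controls: 0 for no effect and ±100 for the full control effect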)
In short: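 JNK3 came from HepG2 lysates pre-activated with IL-1beta and TNF-alpha and phosphorylated biotinylated GST-cJun (1-79) at 10 uM ATP, pH 7.6, room temperature. Compounds were titrated. AlphaScreen signal used anti-phospho-cJun (Ser73) antibody.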

[7] = target: 3',5'-cyclic-AMP phosphodiesterase 4B (Homo sapiens) (UniProt Q07343); assay: qHTS Assay for Inhibitors of PDE-IV (AID 607; active = well fitted activation curve with a large enough effect in the main read-out, with a control signal flat, not every such curve was filed as active; also: % of control where 0% means no effect)
Sequence of 3',5'-cyclic-AMP phosphodiesterase 4B (Homo sapiens) (Q07343 whole entry, looked up): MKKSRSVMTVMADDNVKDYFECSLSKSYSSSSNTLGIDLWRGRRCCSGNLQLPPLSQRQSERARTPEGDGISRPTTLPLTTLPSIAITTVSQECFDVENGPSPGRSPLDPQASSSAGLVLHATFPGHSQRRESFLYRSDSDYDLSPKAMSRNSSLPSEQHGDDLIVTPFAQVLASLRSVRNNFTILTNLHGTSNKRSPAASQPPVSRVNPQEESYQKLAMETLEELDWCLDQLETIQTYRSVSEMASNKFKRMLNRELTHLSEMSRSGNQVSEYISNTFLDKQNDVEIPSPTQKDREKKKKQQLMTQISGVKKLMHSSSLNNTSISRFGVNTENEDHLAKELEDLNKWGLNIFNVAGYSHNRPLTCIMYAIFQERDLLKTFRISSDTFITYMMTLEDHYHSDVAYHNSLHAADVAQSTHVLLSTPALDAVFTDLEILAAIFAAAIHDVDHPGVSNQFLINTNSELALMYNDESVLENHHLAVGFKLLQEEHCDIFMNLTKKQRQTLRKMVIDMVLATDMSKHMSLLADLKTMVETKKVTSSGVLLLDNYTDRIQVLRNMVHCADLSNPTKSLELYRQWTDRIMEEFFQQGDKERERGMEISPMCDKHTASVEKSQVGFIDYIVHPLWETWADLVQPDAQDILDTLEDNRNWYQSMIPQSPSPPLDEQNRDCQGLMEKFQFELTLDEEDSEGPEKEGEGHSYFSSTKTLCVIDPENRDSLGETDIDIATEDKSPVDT
In short: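 ACTOne HEK293 cells carry a modified cAMP-gated CNG channel and express endogenous PDE4; plated 1000 cells/well, compounds up to 22.9 uM final. Membrane-potential dye fluorescence (ex 535/em 590) was read; parental cells received 10 uM forskolin + 100 uM RO 20-1724.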

[8] = target: Dual specificity protein kinase CLK4 (Homo sapiens) (UniProt Q9HAZ1); assay: qHTS Assay for Inhibitors of CDC-like Kinase 4 (Kinase-Glo Assay) (AID 1770); also: nearly all actives have a fitted effect of over 65% in size; also: potency is read from the fitted curve at half-maximal effect
Sequence of Dual specificity protein kinase CLK4 (Homo sapiens) (Q9HAZ1 whole entry, looked up): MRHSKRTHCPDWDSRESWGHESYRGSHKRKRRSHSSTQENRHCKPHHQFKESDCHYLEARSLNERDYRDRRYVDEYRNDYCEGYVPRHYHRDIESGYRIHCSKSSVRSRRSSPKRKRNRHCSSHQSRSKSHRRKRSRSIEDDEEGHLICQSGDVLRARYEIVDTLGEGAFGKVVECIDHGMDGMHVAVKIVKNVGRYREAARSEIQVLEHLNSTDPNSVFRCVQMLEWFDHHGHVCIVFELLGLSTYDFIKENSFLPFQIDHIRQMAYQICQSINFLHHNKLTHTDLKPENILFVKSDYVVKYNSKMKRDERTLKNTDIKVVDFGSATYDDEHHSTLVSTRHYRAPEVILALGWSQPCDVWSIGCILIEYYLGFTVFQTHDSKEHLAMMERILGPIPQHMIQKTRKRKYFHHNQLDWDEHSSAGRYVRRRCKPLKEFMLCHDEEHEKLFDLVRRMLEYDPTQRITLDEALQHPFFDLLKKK
In short: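 25 nM Clk4 with 100 uM RS repeat peptide and 1 uM ATP (final) in Tris pH7.5, 10 mM MgCl2, 4.5 h at room temperature. Remaining ATP measured by Kinase-Glo luciferase luminescence.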

[9] = target: Ubiquitin carboxyl-terminal hydrolase 1 (Homo sapiens) (UniProt O94782); assay: Inhibitors of USP1/UAF1: Pilot qHTS (AID 504865);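 also: rhodamine fluorescence freed from ubiquitin-rhodamine substrate followed over time; top concentration of the series differs between compounds; % is scaled to controls: 0 for no effect and ±100 for the full control effect; nearly all actives have a fitted effect of over 35% in size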
Sequence of Ubiquitin carboxyl-terminal hydrolase 1 (Homo sapiens) (O94782 whole entry, looked up): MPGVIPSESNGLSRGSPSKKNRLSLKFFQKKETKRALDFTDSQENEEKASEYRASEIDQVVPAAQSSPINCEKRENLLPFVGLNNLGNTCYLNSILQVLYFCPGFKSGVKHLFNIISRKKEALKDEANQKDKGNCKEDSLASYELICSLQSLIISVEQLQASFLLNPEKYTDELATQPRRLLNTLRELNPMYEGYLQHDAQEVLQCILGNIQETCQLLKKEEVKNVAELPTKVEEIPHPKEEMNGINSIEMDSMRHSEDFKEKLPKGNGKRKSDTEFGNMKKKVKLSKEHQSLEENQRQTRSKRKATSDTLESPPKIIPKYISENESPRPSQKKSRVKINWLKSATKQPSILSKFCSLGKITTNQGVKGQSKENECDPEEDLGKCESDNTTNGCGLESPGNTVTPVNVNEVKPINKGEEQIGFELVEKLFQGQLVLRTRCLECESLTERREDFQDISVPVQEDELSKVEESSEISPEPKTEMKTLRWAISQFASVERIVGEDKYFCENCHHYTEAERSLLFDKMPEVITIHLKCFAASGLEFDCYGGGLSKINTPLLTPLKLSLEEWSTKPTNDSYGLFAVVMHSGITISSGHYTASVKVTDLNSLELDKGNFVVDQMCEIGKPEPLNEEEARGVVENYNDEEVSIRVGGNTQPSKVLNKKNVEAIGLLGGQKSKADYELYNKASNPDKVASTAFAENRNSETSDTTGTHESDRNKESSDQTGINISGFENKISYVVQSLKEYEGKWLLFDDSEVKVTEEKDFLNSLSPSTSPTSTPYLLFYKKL
In short: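 USP1/UAF1 complex at 1 nM preincubated 15 min at room temperature with compound, then Ub-Rho substrate added at 150 nM final. Fluorescence (480/540 nm) read kinetically in 50 mM HEPES pH 7.8, 0.5 mM EDTA, 1 mM TCEP, 0.1 mg/ml BSA, 0.01% Tween-20.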

[10] = Primary qHTS for small molecule stabilizers of the endoplasmic reticulum resident proteome: Secreted ER Calcium Modulated Protein (SERCaMP) assay (AID 1508630); also: % is scaled to controls: 0 for no effect and ±100 for the full control effect
In short: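 GLuc-SERCaMP-expressing SH-SY5Y cells, pretreated 16 h with compound, are challenged with thapsigargin to empty ER calcium stores; after 4 h, coelenterazine is added directly to the medium and luminescence is imaged.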

[11] = target: Lysosomal acid glucosylceramidase (Homo sapiens) (UniProt P04062); assay: Glucocerebrosidase-p2 (AID 348; in the data active = potency below about 10 µM; also: potency is read from the fitted curve at half-maximal effect); settings: purified GBA, blue fluorogenic substrate, 40 min
Sequence of Lysosomal acid glucosylceramidase (Homo sapiens) (P04062 whole entry, looked up): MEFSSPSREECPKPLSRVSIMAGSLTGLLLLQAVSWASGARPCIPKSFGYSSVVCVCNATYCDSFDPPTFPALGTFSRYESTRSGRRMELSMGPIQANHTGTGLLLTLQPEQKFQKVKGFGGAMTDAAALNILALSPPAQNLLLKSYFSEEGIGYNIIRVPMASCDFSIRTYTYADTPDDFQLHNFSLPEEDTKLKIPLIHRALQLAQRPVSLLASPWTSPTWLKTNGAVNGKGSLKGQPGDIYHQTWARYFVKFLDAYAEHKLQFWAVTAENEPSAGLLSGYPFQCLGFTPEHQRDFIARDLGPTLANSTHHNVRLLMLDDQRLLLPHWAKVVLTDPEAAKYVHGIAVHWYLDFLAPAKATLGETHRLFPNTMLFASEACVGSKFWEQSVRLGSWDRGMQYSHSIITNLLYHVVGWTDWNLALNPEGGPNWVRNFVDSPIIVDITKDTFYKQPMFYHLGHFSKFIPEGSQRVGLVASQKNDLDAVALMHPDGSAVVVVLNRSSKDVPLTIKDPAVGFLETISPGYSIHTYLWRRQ
In short: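 Compounds titrated from 0.6 nM upwards against 0.2 nM enzyme in pH 5.9 citric acid/KH2PO4, taurocholate, tween-20; blue fluorogenic substrate 80 uM, 40 min room temperature, stopped and read Ex 365/Em 440 for AC50.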

[12] = AP1 Signaling Pathway (AID 357; active = well fitted curve in either direction with a large enough effect, not every such curve was filed as active); settings: ME-180 (cervical carcinoma) AP-1-bla reporter, EGF-induced, beta-lactamase ratio, 5 h; at 7.69 µM (top of the series) unless noted
In short: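 Beta-lactamase reporter under AP-1 response element, ME-180 background. Stimulus: EC50 EGF. Compound exposure 5 h, 37 °C. Detection: CCF4, 2.5 h RT, 460/530 nm. Values: AC50 from titration.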

[13] = target: Cytochrome P450 3A4 (Homo sapiens) (UniProt P08684); assay: qHTS Assay for Inhibitors and Substrates of Cytochrome P450 3A4 (AID 884); also: potency is read from the fitted curve at half-maximal effect; nearly all actives have a fitted effect of over 50% in size
Sequence of Cytochrome P450 3A4 (Homo sapiens) (P08684 whole entry, looked up): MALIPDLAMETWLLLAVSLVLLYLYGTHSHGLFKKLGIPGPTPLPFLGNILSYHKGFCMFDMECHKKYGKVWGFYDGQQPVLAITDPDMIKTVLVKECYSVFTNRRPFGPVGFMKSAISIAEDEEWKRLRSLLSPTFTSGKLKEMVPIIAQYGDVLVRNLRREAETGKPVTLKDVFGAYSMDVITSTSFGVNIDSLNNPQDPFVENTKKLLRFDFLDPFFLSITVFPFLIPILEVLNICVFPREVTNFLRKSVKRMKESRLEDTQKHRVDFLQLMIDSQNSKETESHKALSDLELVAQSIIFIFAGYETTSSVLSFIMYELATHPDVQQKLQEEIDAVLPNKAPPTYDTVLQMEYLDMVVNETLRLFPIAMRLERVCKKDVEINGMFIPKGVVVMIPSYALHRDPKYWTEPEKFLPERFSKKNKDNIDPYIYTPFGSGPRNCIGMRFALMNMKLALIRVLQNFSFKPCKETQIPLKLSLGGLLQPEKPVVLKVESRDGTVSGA
In short: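 20 nM human CYP3A4 with 25 uM Luciferin-PPXE (at KM) in 200 mM KPO4, preincubated 10 min with compound; NADPH regeneration started a 60 min RT reaction. Luciferin detected by luminescence, normalized to 57 uM ketoconazole as full inhibition.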

[14] = target: Cytochrome P450 3A4 (Homo sapiens) (UniProt P08684); assay: qHTS Assay for Activators of Cytochrome P450 3A4 (AID 885); also: nearly all actives have a fitted effect of over 65% in size
In short: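 20nM CYP3A4 + 25uM Luciferin-PPXE (=KM), 200mM KPO4; cpd 10 min RT; NADPH regen, 60 min RT; stop w/ detection buffer, 20 min; luminescence. Normalized to 57 uM ketoconazole.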

[15] = target: Dual specificity protein kinase CLK4 (Homo sapiens) (UniProt Q9HAZ1); assay: qHTS Assay for Inhibitors of CDC-like Kinase 4 (ADP-Glo Assay) (AID 1771); also: nearly all actives have a fitted effect of over 70% in size; also: potency is read from the fitted curve at half-maximal effect
In short: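 Kinase reaction: Clk4 at 25 nM, RS repeat peptide substrate at 100 uM, ATP at 1 uM, 1 hr, room temperature. Product ADP detected as luciferase signal via ADP-Glo.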

[16] = target: Dual specificity protein kinase CLK4 (Homo sapiens) (UniProt Q9HAZ1); assay: qHTS Assay for Inhibitors of CDC-like Kinase 4 (ADP-FP Assay) (AID 1795); also: nearly all actives have a fitted effect of over 60% in size; also: potency is read from the fitted curve at half-maximal effect
In short: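 Recombinant Clk4 (6.25 nM) phosphorylated 100 uM RS repeat peptide with 1 uM ATP in 25 mM Tris pH 7.5, 10 mM MgCl2, 0.5 mM EGTA, 2.5 mM DTT, 0.01% Triton X-100 for 1 h. ADP was detected by Transcreener ADP2 competitive fluorescence polarization after 30 min at room temperature.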

[17] = target: Cytochrome P450 2C19 (Homo sapiens) (UniProt P33261); assay: qHTS Assay for Inhibitors and Substrates of Cytochrome P450 2C19 (AID 899); also: potency is read from the fitted curve at half-maximal effect; nearly all actives have a fitted effect of over 60% in size
Sequence of Cytochrome P450 2C19 (Homo sapiens) (P33261 whole entry, looked up): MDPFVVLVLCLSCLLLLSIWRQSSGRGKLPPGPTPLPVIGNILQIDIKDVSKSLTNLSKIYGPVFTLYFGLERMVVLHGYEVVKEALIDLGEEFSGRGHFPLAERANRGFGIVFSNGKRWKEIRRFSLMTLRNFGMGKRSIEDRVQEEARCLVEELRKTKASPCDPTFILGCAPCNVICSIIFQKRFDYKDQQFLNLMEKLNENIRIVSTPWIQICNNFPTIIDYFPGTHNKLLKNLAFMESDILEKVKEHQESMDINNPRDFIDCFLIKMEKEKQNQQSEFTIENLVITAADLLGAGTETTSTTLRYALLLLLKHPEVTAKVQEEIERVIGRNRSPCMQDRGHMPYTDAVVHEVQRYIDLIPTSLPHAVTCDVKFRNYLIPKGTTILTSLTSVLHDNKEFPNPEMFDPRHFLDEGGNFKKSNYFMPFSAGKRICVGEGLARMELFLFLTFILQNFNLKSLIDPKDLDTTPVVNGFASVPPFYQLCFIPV
In short: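 NADPH-dependent conversion of Luciferin-H EGE (10uM, at KM) by 5nM enzyme in 50mM KPO4, 60 min at 37C following 10 min compound preincubation. Stopped with luciferin detection buffer; luminescence read after 20 min.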

[18] = target: Cytochrome P450 2D6 (Homo sapiens) (UniProt P10635); assay: qHTS Assay for Inhibitors and Substrates of Cytochrome P450 2D6 (AID 891); also: potency is read from the fitted curve at half-maximal effect; nearly all actives have a fitted effect of over 60% in size
In short: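 Human CYP2D6 (5 nM) with 30 uM Luciferin-ME EGE (at Km) in 100 mM KPO4, compound preincubated 10 min, then NADPH regeneration system for 60 min at room temperature. Luciferin read by luminescence; normalized to 1.43 uM quinidine.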

SMILES | Potency [1] | activity change, negative = inhibition [2] [%] | activity, negative = inhibition [3] [%] | Potency [4] [µM] | Potency [5] [µM] | Potency [6] | Potency [7] | Potency [8] | Potency [9] | outcome [10] | Potency [11] [µM] | activity change, negative = inhibition [12] [%] | Potency [13] | Potency [14] | Potency [15] | Potency [16] | Potency [17] | Potency [18]
CN(C)C(=O)c1ccc(-c2nc(-n3ccnc3)c3ccccc3n2)cc1 | 20 µM (active) | 2.92 | 6.8 | > 46 | > 46 | inactive | inactive | inactive | inactive | inactive | – | – | – | – | – | – | – | –
CS(=O)(=O)Nc1cccc(-c2cncnc2Nc2ccccc2)c1 | 5.01 µM (active) | 23.9 | -2.71 | > 46 | > 46 | inactive | inactive | – | inactive | inactive | > 11.4 | -20.2 | 0.501 µM (active) | inactive | 22.4 µM (active) | inactive | – | –
COc1ncc2nc(CCc3ccccc3)c(=O)n(CCc3ccccc3)c2n1 | 3.98 µM (active) | -0.888 | -1.74 | > 9.22 | > 46 | inactive | – | – | inactive | inactive | > 11.4 | -0.194 | 3.16 µM (active) | inactive | inactive | inactive | 7.94 µM (active) | –
COc1ncc2ncc(=O)n(CCc3ccccc3)c2n1 | – | 4.91 | -13.6 | > 9.22 | > 46 | inactive | inactive | – | inactive | inactive | > 11.4 | -10.9 | – | – | 14.1 µM (active) | 10 µM (active) | – | –
COc1ccc2[nH]cc(CCNc3ccnc(-c4cccnc4)n3)c2c1 | 0.251 µM (active) | 11.3 | -3.13 | > 46 | > 46 | inactive | inactive | 12.6 µM (active) | inactive | inactive | > 11.4 | – | 1.26 µM (active) | inactive | – | – | – | 1.26 µM (active)
CCNc1ncc2nc(-c3cccs3)c(=O)n(Cc3cccs3)c2n1 | 1.26 µM (active) | – | – | > 9.22 | > 46 | inactive | – | inactive | inactive | inactive | > 11.4 | 9.95 | 6.31 µM (active) | inactive | – | – | – | –
COc1ccccc1-c1cc(-n2ccnc2)ncn1 | 0.316 µM (active) | 7.77 | 10.2 | > 46 | > 46 | inactive | inactive | – | inactive | inactive | > 11.4 | 8.26 | 0.316 µM (active) | inactive | 6.31 µM (active) | 8.91 µM (active) | – | –
